From PubChem
Rows were chosen to be rich in hits. Some 2.5% of all compounds tested hit in one or more screens of this group.
p97 ATPase inh: inhibitors of human p97 ATPase. 220,000 tested, 0.42% active. P55072. inhibition, % at 8 µM. recombinant p97 ATPase, Kinase-Glo ATP luminescence, 3 h; in the data active means inhibition above about 15%;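 further: 0% = DMSO vehicle and 100% = wells lacking enzyme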
HDAC3 inh: inhibitors of human histone deacetylase 3 | O15379 | recombinant HDAC3, fluorogenic peptide/trypsin coupled, fluorescence | inhibition, % at 8.3 µM | 320,000 tested, 0.15% active; in the data active means inhibition above about 26%, passing the limit was not always enough
Target sequence (O15379 whole entry, looked up): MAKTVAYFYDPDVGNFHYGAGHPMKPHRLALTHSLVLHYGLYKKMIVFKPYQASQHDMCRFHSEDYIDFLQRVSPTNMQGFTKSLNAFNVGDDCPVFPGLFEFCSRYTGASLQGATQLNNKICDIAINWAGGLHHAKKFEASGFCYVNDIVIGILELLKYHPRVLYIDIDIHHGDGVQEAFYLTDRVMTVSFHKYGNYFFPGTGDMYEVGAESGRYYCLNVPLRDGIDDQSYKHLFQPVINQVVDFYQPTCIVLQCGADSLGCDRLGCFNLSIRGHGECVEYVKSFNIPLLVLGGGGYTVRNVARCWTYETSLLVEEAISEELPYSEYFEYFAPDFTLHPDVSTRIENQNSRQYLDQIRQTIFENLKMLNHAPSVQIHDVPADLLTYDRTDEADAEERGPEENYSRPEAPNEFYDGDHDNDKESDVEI
SUMO HTRF inh: blocks human SUMOylation mediated by UBC9; inhibition, % at 35 µM; P63279; 290,000 tested, 0.36% active; HTRF SUMOylation assay, SAE1/SAE2 + UBC9, in vitro; AID 2006; in the data active means inhibition above about 50%, passing the limit was not always enough
Target sequence (P63279 whole entry, looked up): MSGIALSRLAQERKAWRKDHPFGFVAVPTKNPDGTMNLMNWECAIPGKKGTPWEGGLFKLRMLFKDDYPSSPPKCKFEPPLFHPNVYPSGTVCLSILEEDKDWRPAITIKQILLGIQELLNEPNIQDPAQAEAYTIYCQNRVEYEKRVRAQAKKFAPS
PfM18AAP inh: PfM18AAP enzyme inhibition | 290,000 tested, 1.2% active | recombinant PfM18AAP, H-Glu-NHMec fluorogenic cleavage | inhibition, % at 7.35 µM;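 active means inhibition above the campaign mean inhibition over all tested compounds plus 3 SD, cut at about 28% in these data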;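 further: 0% = plate median of test compound wells and 100% = 2 mM ZnCl2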
PHOSPHO1 block: blocks human PHOSPHO1 phosphatase activity; AID 1565; recombinant PHOSPHO1, absorbance phosphatase assay; inhibition, % at 13.3 µM; Q8TCT1; 290,000 tested, 1.1% active; in the data active means inhibition above about 60%
G6PDH CS: inhibits Leuconostoc G6PDH, flagging false hits in G6PDH-based assays; Purified L. mesenteroides G6PDH, diaphorase/resazurin coupled fluorescence, 45 min; inhibition, % at 5 µM; 200,000 tested, 0.12% active; AID 1020; in the data active means inhibition above about 50%
* marks the source's active call; other numbers are inactive results.

How did CN1CCc2cc3c(c4c2[C@H]1[C@H](O)c1ccccc1-4)OCO3 do in these assays?
p97 ATPase inh: 3; HDAC3 inh: -3; SUMO HTRF inh: 55; PfM18AAP inh: 23; PHOSPHO1 block: -11; G6PDH CS: 58*

Results for Cn1c(N)c(C#N)c2c(c1=S)COC(C)(C)C2 ?
p97 ATPase inh: 4; HDAC3 inh: 4; SUMO HTRF inh: 13; PfM18AAP inh: -5; PHOSPHO1 block: 64*; G6PDH CS: 12

Results for Cc1cccc2c(C(=O)Nn3cnnc3)cc(-c3ccccc3Cl)nc12 ?
p97 ATPase inh: -5; HDAC3 inh: -6; SUMO HTRF inh: 13; PfM18AAP inh: 45*; PHOSPHO1 block: 34; G6PDH CS: 6

How did S=C(NCc1ccccc1)Nc1cccc(Cl)c1 do in these assays?
p97 ATPase inh: 1; HDAC3 inh: -2; SUMO HTRF inh: 10; PfM18AAP inh: -3; PHOSPHO1 block: -5; G6PDH CS: 12

What do the screens show for `O=C(NNC(=O)C1CCCC1)c1cc([N+](=O)[O-])cc([N+](=O)[O-])c1`?
HDAC3 inh: 8

How did CC(=O)Nc1cccc(NC(=S)Nc2cccc(Cl)c2C)c1 do in these assays?
p97 ATPase inh: 6; HDAC3 inh: 3; SUMO HTRF inh: -4; PfM18AAP inh: 31*; PHOSPHO1 block: -1; G6PDH CS: 0

What do the screens show for `O=[N+]([O-])c1ccc(N/N=C\c2cccn2-c2ccccc2)nc1`?
p97 ATPase inh: 2; HDAC3 inh: 3; SUMO HTRF inh: 6; PfM18AAP inh: 47*; PHOSPHO1 block: 23; G6PDH CS: 2

How did COc1ccc(CCNC(=O)C/C(C)=N/NC(=O)c2cnccn2)cc1 do in these assays?
HDAC3 inh: -1; SUMO HTRF inh: -2; PfM18AAP inh: 12; PHOSPHO1 block: 29

What do the screens show for `COc1ccc(-c2nnc3ccc(SC(C(C)=O)C(C)=O)nn23)cc1OC`?
p97 ATPase inh: 0; HDAC3 inh: 4; SUMO HTRF inh: 11; PfM18AAP inh: 0; PHOSPHO1 block: 106*; G6PDH CS: 5

Results for O=C(O)CC(NC(=O)c1ccccc1NC(=O)c1ccccc1)C(=O)O (centres undefined) ?
p97 ATPase inh: 2; HDAC3 inh: -2; SUMO HTRF inh: 16; PfM18AAP inh: 8; PHOSPHO1 block: -1; G6PDH CS: -3

What do the screens show for `Cc1[nH][nH]c(=O)c1C(c1c(C)[nH][nH]c1=O)c1cn(Cc2ccc(F)cc2)c2ccccc12`?
p97 ATPase inh: 26*; HDAC3 inh: 12; SUMO HTRF inh: 80; PfM18AAP inh: 12; PHOSPHO1 block: 7; G6PDH CS: 26

How did Cc1ccc(NS(=O)(=O)c2ccc3c(c2)NC(=O)CCS3)c(C)c1 do in these assays?
HDAC3 inh: -1; SUMO HTRF inh: 9; PfM18AAP inh: 3; PHOSPHO1 block: -4

Results for Nc1ccc(Sc2ccccc2Cl)nc1 ?
HDAC3 inh: 2

How did COC(=O)c1ccc(CSc2n[nH]c(=S)s2)o1 do in these assays?
p97 ATPase inh: 3; HDAC3 inh: 4; SUMO HTRF inh: 9; PfM18AAP inh: 6; PHOSPHO1 block: 102*; G6PDH CS: -2

How did C/C(=N\NC(=O)c1c(C)nc2ccccn12)c1ccc(O)cc1O do in these assays?
HDAC3 inh: -9; SUMO HTRF inh: 11; PfM18AAP inh: 29*; PHOSPHO1 block: 20

How did CC1CCN(C(=O)COc2ccc(S(=O)(=O)N3CCOCC3)cc2)CC1 do in these assays?
HDAC3 inh: -1

How did CC(C)(CCC(=S)N1CCOCC1)C1CCCCC1 do in these assays?
HDAC3 inh: 4; SUMO HTRF inh: -4; PfM18AAP inh: 30*; PHOSPHO1 block: -101

Results for Cc1ccc(C)c(N(CC(=O)NC(C)C)C(=O)CCC(=O)Nc2ccccn2)c1 ?
HDAC3 inh: 3; SUMO HTRF inh: 3; PfM18AAP inh: 2; PHOSPHO1 block: 29

Results for CCCn1c(SCC(=O)c2cc(C)ccc2C)n[nH]c1=O ?
p97 ATPase inh: -4; HDAC3 inh: 8; SUMO HTRF inh: 5; PfM18AAP inh: 6; PHOSPHO1 block: 94*; G6PDH CS: -3

What do the screens show for `FC(F)(F)c1ccccc1/C=N/n1c(COc2ccccc2)n[nH]c1=S`?
HDAC3 inh: 4; SUMO HTRF inh: -21; PfM18AAP inh: 28*; PHOSPHO1 block: -98

Results for CCCCCC(O)CCC(=O)NNC1=CC(=O)CC(C)(C)C1 (centres undefined) ?
p97 ATPase inh: -9; HDAC3 inh: -8; SUMO HTRF inh: 14; PfM18AAP inh: -4; PHOSPHO1 block: 8; G6PDH CS: 8

What do the screens show for `S=c1[nH]nc(-c2cc(-c3ccco3)[nH]n2)n1-c1ccccc1Cl`?
p97 ATPase inh: 13; HDAC3 inh: 10; SUMO HTRF inh: 69; PfM18AAP inh: 11; PHOSPHO1 block: 86*; G6PDH CS: 7

How did CC(C)(C)c1ccc(C(=O)NC(=O)COC(=O)c2ccc(Br)o2)cc1 do in these assays?
HDAC3 inh: 0

How did COc1cccc(NC(=O)CN(C)C(=O)C2CCN(C(=O)c3ccccc3C)CC2)c1 do in these assays?
HDAC3 inh: -6

How did Oc1ccccc1-c1cc(-c2ccco2)[nH]n1 do in these assays?
p97 ATPase inh: 2; HDAC3 inh: -1; SUMO HTRF inh: 34; PfM18AAP inh: 7; PHOSPHO1 block: 73*; G6PDH CS: 17

What do the screens show for `Oc1ccc(/C=N/Nc2cc(N3CCOCC3)nc(N3CCOCC3)n2)cc1O`?
p97 ATPase inh: 5; HDAC3 inh: 10; SUMO HTRF inh: -8; PfM18AAP inh: 56*; PHOSPHO1 block: -13; G6PDH CS: 37

How did CC(C)(O)c1[nH]c2ccc(C#N)cc2c1C(C)(C)O do in these assays?
HDAC3 inh: 0; SUMO HTRF inh: 19; PfM18AAP inh: 7; PHOSPHO1 block: -7

What do the screens show for `CCN(CCCNC(=O)CCc1nc(-c2ccc(OC)cc2)no1)c1cccc(C)c1`?
p97 ATPase inh: 9; HDAC3 inh: 2; SUMO HTRF inh: -8; PfM18AAP inh: 32*; PHOSPHO1 block: 20; G6PDH CS: 5

How did O=C(O)CSc1c(-c2cccs2)[nH]c2ccccc12 do in these assays?
p97 ATPase inh: 0; HDAC3 inh: 3; SUMO HTRF inh: -20; PfM18AAP inh: 7; PHOSPHO1 block: 0; G6PDH CS: 8

Results for N#C/C(=C\c1ccc2c(c1)OCO2)C(N)=S ?
p97 ATPase inh: 12; HDAC3 inh: inconclusive; SUMO HTRF inh: 12; PfM18AAP inh: 32*; PHOSPHO1 block: 17

Results for C1=CC2c3ccccc3NC(c3ccncc3)C2C1 (centres undefined) ?
p97 ATPase inh: 8; HDAC3 inh: 4; SUMO HTRF inh: 19; PfM18AAP inh: -10; PHOSPHO1 block: 79*; G6PDH CS: 20

How did Cc1cc(NC(=O)c2ccccc2O)nc(C)n1 do in these assays?
p97 ATPase inh: 3; HDAC3 inh: -1; SUMO HTRF inh: 14; PfM18AAP inh: 2; PHOSPHO1 block: 23; G6PDH CS: 1

Results for NS(=O)(=O)c1ccc(CCNc2ccnc3cc(Cl)ccc23)cc1 ?
HDAC3 inh: -1; SUMO HTRF inh: 8; PfM18AAP inh: 2; PHOSPHO1 block: 31
